# MARV entry inh: inhibitors of Marburg virus binding or cell entry; Potency, µM (top dose mostly 37.8 µM), for the others: at the top dose activity change, negative = inhibition, actives largely listed as inhibitors; AID 540276; 300,000 compounds, 1.8% hits; Marburg virus pseudotyped entry inhibition, cell reporter; calls by dose curve; tested in HEK293 cells; note: potency is the fitted concentration of half-maximal effect
# HCV inh: inhibitors of hepatitis C virus infection; Huh7.5.1 HCVcc-Cre infection, luciferase reporter, 44 h; Potency, µM (highest dose often 41.8 µM), for the others: at the top dose activity change, negative = inhibition, usual class: inhibitors; 340,000 compounds, 3.4% hits; AID 651820; note: potency is the fitted concentration of half-maximal effect
#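 A cell-based infection assay in which seeded cells (1,000 per well) receive test compound after 4 h, are inoculated with HCVcc-Cre at approximately 0.5 moi, and are incubated 44 h before luminescence detection.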
# LASV entry inh: inhibitors of Lassa virus binding or cell entry; Lassa virus pseudotype entry inhibition, cell reporter; Potency, µM (series often up to 37.9 µM), without a hit: top-dose activity change, negative = inhibition, most hits filed as inhibitors; 300,000 compounds, 1.2% hits; AID 540256; calls by dose curve; tested in HEK293 cells; note: potency is the fitted concentration of half-maximal effect; nearly all actives have a fitted effect of over 50% in size
# HCMV inh: blocks human cytomegalovirus replication; activity change, negative = inhibition, % at 57.5 µM; 410,000 compounds, 4.5% hits; HFF cells, HCMV-luciferase reporter, 72 h; stronger effect = lower value; in the data active = activity change below about -60%; inconclusive = no clear call, values can overlap the other calls; inactive = above about -39%
#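 HFF cells seeded 16 h at 37C, treated with compounds, infected with luciferase-reporter HCMV at MOI 1 PFU/cell; luciferase read at 72 h post infection, normalized to buffer-only and Salinomycin controls.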
# Pf growth 96h: P. falciparum growth inhibition at 96 hours; AID 504834; P. falciparum luciferase reporter growth, 96 h; Potency, µM (series often up to 28.7 µM), inactives show at the top dose activity change, negative = inhibition, usual class: inhibitors; 320,000 compounds, 6.9% hits; note: potency is the fitted concentration of half-maximal effect
#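 P. falciparum expressing integrated firefly luciferase, in erythrocytes at 2% hematocrit, 0.05% parasitemia, incubated with compounds 96 h at 37 C, 5% CO2. Growth inhibition read as loss of luminescence; two-generation exposure targets delayed-death apicoplast inhibitors.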
# Pf growth 48h: inhibits P. falciparum growth in the first generation, 48 h | P. falciparum luciferase growth in erythrocytes, 48 h | Potency, µM (doses to about 28.7 µM), without a hit: at the top dose activity change, negative = inhibition, actives largely listed as inhibitors | AID 504832 | 310,000 compounds, 5.9% hits; note: potency is the fitted concentration of half-maximal effect
#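 Read-out is firefly luciferase luminescence from an integrated reporter in P. falciparum, so falling signal marks reduced parasite growth. Infected erythrocytes were at 2% hematocrit and 0.1% parasitemia (final) in Albumax-supplemented RPMI 1640.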
# * = called active by the depositor; ? = inconclusive; . = no result given; ! = not confirmed by another sample; [ ] = another dose, or the depositor's remark. A selection: hits, their analogues and other compounds. The true share with any hit is near 14%. Unless noted, calls come from the whole dose curve; as a rule, active = well fitted inhibition curve with a large enough effect; inconclusive = small, poorly fitted or top-dose-only effect, or another doubt; inactive = no such curve, though single readings can be large or run the other way. % is set by controls: 0 for no effect and ±100 for the full control effect.
SMILES,MARV entry inh,HCV inh,LASV entry inh,HCMV inh,Pf growth 96h,Pf growth 48h
CCc1ccc(-n2cnc3cc(C(=O)NCc4ccc(C)cc4)ccc32)cc1,.,.,?,-13.5,.,.
CCOc1ccccc1NC(=O)Cn1c(=O)n(-c2ccc(F)cc2)c(=O)c2c3c(sc21)CN(C(C)=O)CC3,-21.0%[46.1 µM],.,.,11.7,.,.
CCOC(=O)N1CCC(N(C(=O)Nc2ccc(Cl)c(Cl)c2)C(C)CC)CC1 (stereo not drawn),?,10µM*!,?,?,.,?
CC1CCCN(c2ncnc3c2cnn3-c2ccc(F)cc2)C1 (stereo not drawn),.,.,-5.3%[46.1 µM],-80.2*,.,.
OC(CN1CCN(C(c2ccccc2)c2ccccc2)CC1)c1ccccc1 (stereo not drawn),.,?,.,.,?,9.28µM*
COc1ccc(NC(=O)COCc2cc(-c3ccc4c(c3)OCO4)on2)cc1,.,.,7.0%[46.1 µM],4.1,.,.
O=C(c1ccc2c(c1)N(Cc1cccc(Cl)c1)C(=O)c1ccccc1S2(=O)=O)N1CCc2ccccc21,.,.,?,14.1,.,.
O=C(Nc1nc(-c2cccnc2)cs1)c1ccc([N+](=O)[O-])cc1,-18.5%,?,1.6%,18.5,11.7µM*,4.65µM*
Cc1nc(C(=O)N2CCCC(Nc3ccc(C)c(C)c3)C2)cs1 (stereo not drawn),7.4%[46.1 µM],21.0%,7.4%[46.1 µM],16.5,274.8%,3.0%
COc1cc(O)c(C(CCN2CCCCC2)c2ccc(N(C)C)cc2)c(OC)c1 (stereo not drawn),.,-11.0%,.,-22.5,0.828µM*,1.31µM*
Cc1ccc(NC(=O)CCCn2c(=O)c3cccn3c3cccnc32)c(C)c1,.,.,-14.0%[46.1 µM],-14.5,.,.
O=C(c1ccccc1NS(=O)(=O)c1ccc2c(c1)OCCO2)N1CCOCC1,-8.5%,10.7%,-5.2%,-8.5,-17.7%,6.8%
COc1ccccc1CNC(=O)c1ccc2c(=O)n(CCCN3CCCC3=O)c(=S)[nH]c2c1,-7.8%[46.1 µM],-22.7%,-11.7%,-30.4,14.7µM*,?
Cc1ccccc1N(C(=O)c1snc(C(N)=O)c1N)C(C(=O)NCc1ccccc1)c1ccc(O)cc1 (stereo not drawn),?,5.62µM*,?,18.3,34.8%,?
CCn1c(SCC(=O)N2CCOCC2)nc2c([nH]c3ccccc32)c1=O,.,1.9%,.,210.6,13.1µM*,?
Cc1ccc(-n2c(/C=C/c3c(C)n(C)c4ccccc34)nc3ccccc3c2=O)cc1,.,.,12.7%[46.1 µM],-1.8,.,.
COc1ccc(Cl)cc1NC(=S)NCCCN1CCCC1=O,.,-14.6%,.,4.0,44.8%,-2.7%
COc1ccccc1CNC(=O)CCCCn1c(=O)c2ccccc2n(Cc2ccccc2F)c1=O,21.3%[46.1 µM],.,6.3%[46.1 µM],9.8,.,.
COC(=O)C1=C(c2ccc(F)cc2OCc2ccccc2)C[C@@H]2CC[C@H]1N2C(=O)NCc1ccccc1,.,-28.2%,.,-14.6,4.15µM*,9.28µM*
Cc1ccc2c(=O)c(C(=O)c3ccccc3)cn(CC(=O)Nc3ccccc3)c2n1,.,.,27.2%[46.1 µM],-3.8,.,.
CCc1ccc(NC(=O)CCS(=O)(=O)c2ccc(Br)cc2)cc1,.,3.7%,.,-62.4*,15.3%,-0.1%
CC(C)c1nc2sc(C(=O)O)c(N)c2c2c1CCCC2,-13.3%[46.1 µM],-25.9%,13.8%,?,13.1µM*,?
Cc1ccc(NC(=O)c2cccs2)cc1[N+](=O)[O-],-12.6%[46.1 µM],7.94µM*,-9.5%,13.9,?,27.3%
O=C(CCS(=O)(=O)c1nc(-c2ccc3c(c2)OCO3)cc(C(F)(F)F)n1)Nc1ccc(F)cc1F,?,.,11.6%[46.1 µM],40.3,.,.
Cc1ccccc1N1CCN(C2CCCN(C(=O)CSc3ccccn3)C2)CC1 (stereo not drawn),.,.,.,92.5,.,.
SMILES,MARV entry inh,HCV inh,LASV entry inh,HCMV inh,Pf growth 96h,Pf growth 48h
COc1ccccc1-c1cc(C(F)(F)F)nc(S(=O)(=O)CCCC(=O)O)n1,?,27.7%,7.3%,-14.1,?,.
COc1cc(OC)cc(C(=O)OCC(=O)NC(c2ccccc2)c2ccccc2)c1,.,?,.,-23.6,4.8%,-11.2%
COC(=O)C1=C(c2ccc(F)cc2OCc2ccccc2)C[C@@H]2CC[C@H]1N2C(=O)NCc1ccc2c(c1)OCO2,.,10µM*,.,-26.1,?,2.94µM*
Fc1ccc(NC(=S)N2CCn3cccc3C2c2cccnc2)cc1 (stereo not drawn),?,-22.6%,12.4%,-17.5,-16.5%,?
CC(=O)c1ccc(NC(=O)CCc2c(C)nn(-c3ccc(N4CCCCC4)nn3)c2C)cc1,.,.,10.5%[46.1 µM],-1.6,.,.
CC(=O)NCCNC(=O)c1nnc2n1CCN(C(=O)C1CCCCC1)C2,.,.,.,-17.0,.,.
CCCC(=O)Nc1nnc(-c2ccco2)s1,?,-4.3%,18.0%,21.0,13.1µM*,54.7%
CCOC(=O)C(Cc1ccccc1)C(=O)Nc1ccc(NC(=O)C(Cc2ccccc2)C(=O)OCC)cc1 (stereo not drawn),13.9%,10.0%,11.1%,5.3,105.1%,9.6%
O=C(Nc1ccc(Br)cc1)c1cc(-c2ccc3c(c2)OCO3)on1,13.4%[46.1 µM],10.0%,6.2%,-60.1*,?,37.8%
Cc1ccc(C2NC(=O)c3c(sc4c3CCN(C)C4)N2)o1 (stereo not drawn),11.4%,-0.6%,23.2%,-17.7,3.7µM*,.
O=C(CCS(=O)(=O)c1ccc(Br)cc1)NC1CCCCCC1,.,7.0%,.,27.4,11.7µM*,-5.0%
COCOCCn1cc(CN2CCS(=O)(=O)N(Cc3ccc(-c4cccc(N(C)C)c4)cc3)C(C(C)C)C2=O)nn1 (stereo not drawn),?,.,.,39.7,.,.
COc1cc(OC)cc(C(=O)Nc2cccc(C(C)=O)c2)c1,12.9%,-17.4%,21.9%,38.8,-19.0%,?
COC(=O)C1=C(c2ccc(F)cc2OCc2ccccc2)C[C@@H]2CC[C@H]1N2C(=O)N1CCC(O)CC1,.,-20.6%,.,.,?,11.7µM*
Cc1ccc(-n2c(SCC(=O)Nc3ccc4c5c(cccc35)CC4)nc(O)cc2=O)cc1,2.5%,-21.3%,6.0%,-7.5,2.62µM*,2.94µM*
CCOC(=O)[C@]12Cc3cc4ccccc4cc3[C@H]1N(Cc1ccccc1)C(=O)c1ccccc12,.,.,.,-96.8*,.,.
CCc1ccc(C(=O)c2cn(CC(=O)Nc3cc(OC)ccc3OC)c3nc(C)ccc3c2=O)cc1,.,.,13.3%[46.1 µM],-8.4,.,.
